Active and inactive are the calls of the source. How the source made its calls: active means hit-call score of the fitted dose curve at least 0.9, where 1 is the maximum; inactive means score below 0.9.
experiment: APR_HepG2_MicrotubuleCSK_1hr: Apredica 1-hour HepG2 Assay for Microtubule CSK Stabilty (AID 2282669); conditions: HepG2 microtubule cytoskeleton imaging, actives raise or lower the signal
Method: APR_HepG2_1hr is a cell-based, multiplexed-readout assay that uses HepG2, a human liver cell line, with measurements taken at 1 hour after chemical dosing in a 384-well plate.APR_HepG2_MicrotubuleCSK_1hr is one of 10 assay component(s) measured or calculated from the APR_HepG2_1hr assay. It is designed to make measurements of protein conformation, a form of conformation reporter, as detected with fluorescence intensity signals by HCS Fluorescent Imaging technology.Data from the assay component APR_HepG2_MicrotubuleCSK_1hr was analyzed into 1 assay endpoint. This assay endpoint, APR_HepG2_MicrotubuleCSK_1hr, was analyzed with bidirectional fitting relative to DMSO as the negative control and baseline of activity. Using a type of conformation reporter, measures of protein for gain or loss-of-signal activity can be used to understand the signaling at the cellular-level. Furthermore, this assay endpoint can be referred to as a primary readout, because this assay has produced multiple assay endpoints where this one serves a signaling function. To generalize the intended target to other relatable targets, this assay endpoint is annotated to the cell morphology intended target family, where the subfamily is cell conformation.
Cells were treated with dimethyl sulfoxide (DMSO) as a solvent control at a final concentration of 0.5% v/v or with compounds in DMSO with a resulting final DMSO concentration of 0.5% v/v. Compound treatment was done at concentrations of 0.39, 0.78, 1.56, 3.12, 6.24, 12.5, 25, 50, 100, and 200 uM in duplicate on each plate. Cells were treated with compounds for 1, 24, or 72 hr. Carbonyl […] m-chloro-phenylhydrazone (CCCP) and taxol were used as positive controls for mitochondrial function and cytoskeletal stability, respectively; DMSO served as the negative control for this experiment. Cells were fixed by the direct addition of 50 uL formaldehyde in Hank's Balanced Salt Solution (HBSS) to a final concentration of 3.7%. After incubation in the fixation medium for 30 min at room temperature (293-298 K), cells were rinsed twice with HBSS and treated with cell permeabilization buffer (16 uL of 0.5% Triton X-100) for 10 min at room temperature (293-298 K) before labeling. For mitochondrial membrane potential and mitochondrial measurements, pre-fixed cells were incubated with 50 uL of MitoTracker Red CMXRos (Invitrogen) at a concentration of 250 nM for 30 min before fixation. In the remaining cases, post-fixed cells were labeled by incubation with a multiplexed mixture of primary antibodies in HBSS for 60 min at room temperature (293-298 K) to detect immunoreactivity of c-Jun (1:500), phospho-histone H3 (1:100), phospho-histone H2A.x (1:200), p53 (1:400), alpha-tubulin (1:200) and Hoechst 33342 (2 ug/mL). Cells were labeled for multiplexed imaging on two separate plates: a) Hoechst 33342, MitoTracker Red, phospho-histone H3, and alpha-tubulin, and b) Hoechst 33342, phospho-histone H2A.x, and c-Jun. A final rinse with HBSS (50 uL) was performed before analysis. The primary and secondary antibodies for the proteins were phospho-histone H3 (rabbit anti-phospho-histone H3 and FITC-donkey anti-rabbit IgG), phospho-histone H2A.x (mouse anti-phospho-histone H2A.x and FITC-donkey anti-mouse IgG), c-Jun (rabbit anti-phospho-c-Jun and Cy3-donkey anti-rabbit IgG), p53 (sheep anti-p53 and Cy5-donkey anti-sheep IgG), alpha-tubulin (mouse anti-alpha-tubulin and Cy5-donkey anti-mouse IgG). These antibodies are available as the CellCiphr HepG2 assay kit (Millipore).Digital images of each well were captured using a Cellomics ArrayScan VTI (Thermo Scientific Cellomics) (0.8 NA objective, 0.63x optical coupler, and XF-93 filter set) at 20x magnification. The images were acquired using the autofocus feature of the ArrayScan instrument, which entails the following steps. First, the camera focuses on channel 1 (Hoechst 33342), where nuclei are identified. Second, a Z offset of 1 um is used for capturing mitochondria (MitoTracker Red). […]

Row | Structure (SMILES) | outcome
1 | COP(=O)(OC)SCn1c(=O)oc2cc(Cl)cnc21 | inactive
2 | CCNc1nc(Cl)nc(NC(C)(C)C#N)n1 | inactive
3 | CC(COc1ccc(Oc2ccccc2)cc1)Oc1ccccn1 (stereo not given) | inactive
4 | CCOP(=S)(OCC)SCCSCC | inactive
5 | CC(C)N(C(=O)SCC(Cl)=C(Cl)Cl)C(C)C | inactive
6 | CN(C)NC(=O)CCC(=O)O | inactive
7 | CCOP(=S)(OCC)Oc1cc(C)nc(C(C)C)n1 | inactive
8 | CCCSP(=O)(OCC)Oc1ccc(Br)cc1Cl (stereo not given) | inactive
9 | COc1cc(OC)nc(Sc2cccc(Cl)c2C(=O)O)n1 | inactive
10 | CCCOc1nn(C(=O)NS(=O)(=O)c2ccccc2C(=O)OC)c(=O)n1C | inactive
11 | COc1ccc(C(=CC(=O)N2CCOCC2)c2ccc(Cl)cc2)cc1OC | inactive
12 | Cc1nn(-c2cc(NS(C)(=O)=O)c(Cl)cc2Cl)c(=O)n1C(F)F | inactive
13 | CCOC(=O)COc1cc(-c2nn(C)c(OC(F)F)c2Cl)c(F)cc1Cl | inactive
14 | CCCSP(=O)(OCC)SCCC | inactive
15 | CCc1cnc(C2=NC(C)(C(C)C)C(=O)N2)c(C(=O)O)c1 (stereo not given) | inactive
16 | O=[N+]([O-])c1cc(C(F)(F)F)c(Cl)c([N+](=O)[O-])c1Nc1ncc(C(F)(F)F)cc1Cl | inactive
17 | CCOP(=S)(OCC)Oc1ccc2c(C)c(Cl)c(=O)oc2c1 | inactive
18 | CCOP(=O)(NC(C)C)Oc1ccc(SC)c(C)c1 (stereo not given) | inactive
19 | C[N+]1(C)CCCCC1 | inactive
20 | CSc1nc(NC(C)C)nc(NC(C)C)n1 | inactive

Row | Structure (SMILES) | outcome
21 | CNc1cnn(-c2cccc(C(F)(F)F)c2)c(=O)c1Cl | inactive
22 | COc1cccc(C(=O)NN(C(=O)c2cc(C)cc(C)c2)C(C)(C)C)c1C | inactive
23 | N#CSCSC#N | inactive
24 | CC(C1CC1)C(O)(Cn1cncn1)c1ccc(Cl)cc1 (stereo not given) | inactive
25 | COP(=O)(OC)C(O)C(Cl)(Cl)Cl (stereo not given) | inactive
26 | CON=C(C(=O)OC)c1ccccc1CON=C(C)c1cccc(C(F)(F)F)c1 | inactive
27 | CCOP(=S)(Oc1cnc(C(C)(C)C)nc1)OC(C)C (stereo not given) | inactive
28 | CN(C)C(=O)Nc1cccc(C(F)(F)F)c1 | inactive
29 | CCOP(=S)(OCC)Oc1ccc([N+](=O)[O-])cc1 | inactive
30 | CNC(=O)ON=C(SC)C(=O)N(C)C | inactive
31 | CSc1nnc(C(C)(C)C)c(=O)n1N | inactive
32 | CCCCOC(=O)[C@@H](C)Oc1ccc(Oc2ccc(C#N)cc2F)cc1 | inactive
33 | CC(C)=CC1C(C(=O)OCN2C(=O)C3=C(CCCC3)C2=O)C1(C)C (stereo not given) | inactive
34 | CCOP(=O)(OCC)Oc1cc(C)nc(C(C)C)n1 | inactive
35 | CC(Oc1cccc(Cl)c1)C(=O)O (stereo not given) | inactive
36 | Nc1nc(N)nc(NC2CC2)n1 | inactive
37 | Cc1ccn2nc(S(=O)(=O)Nc3c(F)cccc3F)nc2n1 | inactive
38 | CNC(=O)ON=C(C)SC | inactive
39 | O=C(O)c1cc(Oc2ccc(C(F)(F)F)cc2Cl)ccc1[N+](=O)[O-] | inactive
40 | CC(=NC#N)N(C)Cc1ccc(Cl)nc1 | inactive
